Assay results from PubChem BioAssay.
Calls of active or inactive are those of the source. Unless noted, the rule behind the calls is not given here.

Columns and labels:
[1] = HepG2 liver cancer cell viability effects, profiling panel, resazurin fluorescence, 24 h, PK04 Diversity Set (AID 1172); conditions: higher = more signal
[2] = basal S. cerevisiae growth modulation, no modifier, primary screen, OD600, strain BY4716, 24 h, basal condition (AID 1173); conditions: OD600, 24 h, higher = more signal, called active from +8 up or from −8 down
[3] = MM1S myeloma cell viability, profiling panel, resazurin fluorescence, basal, 24 h, PK04 Diversity Set (AID 1174); conditions: higher = more signal, called active from +8 up or from −8 down;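 note: MM1S multiple myeloma cell line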
[4] = biological target: Dihydroorotate dehydrogenase (quinone), mitochondrial (Plasmodium falciparum (isolate 3D7)) (UniProt Q08210); experiment: PfDHODH enzyme inhibitors, primary screen, biochemical, C-terminal His tag, absorbance 600 nm (AID 1175); conditions: DCIP absorbance 600 nm, higher = more signal, called active from +8 up or from −8 down;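 note: recombinant parasite enzyme with a five histidine tag at its C terminus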
[5] = P. aeruginosa biofilm formation inhibitors, primary screen, strain PAO1, LB-PBS medium, absorbance 600 nm (AID 1176); conditions: P. aeruginosa PAO1 growth/biofilm, A600, 12 h; higher = more signal
[6] = S. cerevisiae RM11-1a growth modifiers, primary screen, strain RM11-1a, OD600, basal, 24 h (AID 1177); conditions: OD600, 24 h, higher = more signal, called active from +8 up or from −8 down;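 note: cultures grown under basal conditions with no added stressor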
[7] = E. coli acrAB mutant growth effects, primary screen, E. coli filamentation inducers, strain DRC39, OD650, 24 h (AID 1178); conditions: higher = more signal, called active from +8 up or from −8 down;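 note: growth measured as culture turbidity by optical density at 650 nm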
[8] = E. coli acrAB mutant growth effects, primary screen, E. coli filamentation inducers, strain DRC39, OD650, 48 h (AID 1179);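 note: screen aims at cell division blockers that make cells filament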; conditions: E. coli DRC39 delta-acrAB growth, higher = more signal, called active from +8 up or from −8 down
[9] = RPMI8226 myeloma cell viability, profiling panel, resazurin fluorescence, basal, 24 h, PK04 Diversity Set (AID 1180); conditions: higher = more signal;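 note: RPMI8826 multiple myeloma cell line at 5000 cells per well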
[10] = biological target: E3 ubiquitin-protein ligase XIAP (Homo sapiens) (UniProt P98170); experiment: XIAP binders, primary screen, biophysical, small-molecule microarray, fluorescence 635 nm (AID 1181); conditions: small-molecule microarray binding, higher = more signal;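 note: score merges 667 nm emission and signal to noise over triplicate slides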
[11] = system: XIP peptide (Xip251-270) binding; experiment: small-molecule binders of XIP peptide, primary screen, biochemical, small-molecule microarray, fluorescence 635/667 nm, 0.1 µg/mL protein (AID 1182); conditions: fluorescent protein binding, 635 nm, higher = more signal, called active from +8 up or from −8 down
[12] = system: XIP peptide (Xip251-270); experiment: small-molecule binders of XIP peptide, primary screen, biochemical, small-molecule microarray, fluorescence 635/667 nm, 0.5 µg/mL protein (AID 1183); conditions: small-molecule microarray binding, fluorescence 635 nm; higher = more signal
[13] = Plasmodium falciparum growth inhibition, primary screen, strain 3D7, DAPI fluorescence, 100 nL (AID 1184);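 note: parasites grown inside human red blood cells in medium with human serum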; conditions: P. falciparum 3D7 growth, 3 d, higher = more signal
[14] = biological target: Homeobox protein Hox-A13 (Mus musculus) (UniProt Q62424); experiment: inhibitors of HoxA13-DNA binding, primary screen, biochemical, fluorescence polarization, labeled oligonucleotide (AID 1185); conditions: 15 min, higher = more signal, called active from +8 up or from −8 down
[15] = inhibitors of hydroxyurea-induced Chk1 phosphorylation, primary screen, imaging, HeLa, phospho-Chk1 antibody, percent positive cells (AID 1186); conditions: hydroxyurea-induced phospho-Chk1 immunofluorescence imaging, higher = more signal
[16] = inhibitors of hydroxyurea-induced Chk1 phosphorylation, primary screen, imaging, HeLa, phospho-Chk1 nuclear intensity (AID 1187); conditions: hydroxyurea-induced phospho-Chk1 immunofluorescence imaging, higher = more signal

Homeobox protein Hox-A13 (Mus musculus), sequence (Q62424 whole entry, looked up): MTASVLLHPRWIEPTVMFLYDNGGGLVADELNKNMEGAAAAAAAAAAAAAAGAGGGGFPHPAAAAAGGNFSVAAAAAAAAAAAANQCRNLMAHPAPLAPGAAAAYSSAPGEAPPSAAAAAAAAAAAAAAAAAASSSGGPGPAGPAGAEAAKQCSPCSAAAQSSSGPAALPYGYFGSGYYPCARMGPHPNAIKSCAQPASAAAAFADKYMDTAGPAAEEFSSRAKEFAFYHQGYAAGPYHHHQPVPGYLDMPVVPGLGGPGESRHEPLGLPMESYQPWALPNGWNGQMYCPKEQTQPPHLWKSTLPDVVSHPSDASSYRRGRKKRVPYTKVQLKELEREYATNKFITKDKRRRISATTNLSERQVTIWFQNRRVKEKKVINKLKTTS
E3 ubiquitin-protein ligase XIAP (Homo sapiens), sequence (P98170 whole entry, looked up): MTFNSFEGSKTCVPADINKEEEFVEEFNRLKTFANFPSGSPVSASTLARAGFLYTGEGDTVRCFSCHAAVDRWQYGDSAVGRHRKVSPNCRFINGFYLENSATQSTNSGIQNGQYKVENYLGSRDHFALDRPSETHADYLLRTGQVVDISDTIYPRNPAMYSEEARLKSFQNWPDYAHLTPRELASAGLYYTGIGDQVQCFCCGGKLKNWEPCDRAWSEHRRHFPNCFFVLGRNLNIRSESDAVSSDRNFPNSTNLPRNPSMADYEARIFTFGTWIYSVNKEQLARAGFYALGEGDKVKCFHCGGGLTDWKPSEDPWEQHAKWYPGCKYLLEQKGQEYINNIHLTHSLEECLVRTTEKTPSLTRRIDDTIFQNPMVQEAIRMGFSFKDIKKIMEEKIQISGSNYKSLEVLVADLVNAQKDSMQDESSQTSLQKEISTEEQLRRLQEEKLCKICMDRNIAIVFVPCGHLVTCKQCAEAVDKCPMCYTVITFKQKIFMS
Dihydroorotate dehydrogenase (quinone), mitochondrial (Plasmodium falciparum (isolate 3D7)), sequence (Q08210 whole entry, looked up): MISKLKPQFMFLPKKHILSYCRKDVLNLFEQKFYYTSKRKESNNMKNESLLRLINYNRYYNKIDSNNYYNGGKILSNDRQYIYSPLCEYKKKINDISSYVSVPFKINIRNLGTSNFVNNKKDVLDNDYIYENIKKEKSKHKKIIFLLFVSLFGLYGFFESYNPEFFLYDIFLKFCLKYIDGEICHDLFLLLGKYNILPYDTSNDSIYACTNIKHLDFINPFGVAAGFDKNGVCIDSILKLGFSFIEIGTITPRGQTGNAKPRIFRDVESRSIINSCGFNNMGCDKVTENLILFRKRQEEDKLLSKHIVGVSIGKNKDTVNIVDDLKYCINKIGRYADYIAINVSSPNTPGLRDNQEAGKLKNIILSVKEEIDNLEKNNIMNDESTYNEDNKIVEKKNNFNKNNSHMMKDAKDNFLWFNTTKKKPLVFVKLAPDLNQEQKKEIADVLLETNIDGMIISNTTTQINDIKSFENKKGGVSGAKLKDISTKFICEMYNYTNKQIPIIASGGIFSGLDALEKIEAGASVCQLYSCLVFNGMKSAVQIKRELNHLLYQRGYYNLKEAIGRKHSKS

Compound | z-score [1] | z-score [2] | z-score [3] | composite z-score [4] | z-score [5] | z-score [6] | z-score [7] | z-score [8] | z-score [9] | composite z-score [10] | composite z-score [11] | composite z-score [12] | z-score [13] | z-score [14] | z-score [15] | z-score [16]
COc1ccccc1CN1C(=O)c2ccccc2[C@](Cc2ccccc2I)(C(=O)NCCCN(C)C)[C@@H]1c1ccc(CO)cc1 | -6.49 | -10.3 (active) | -9.07 (active) | -0.572 (inactive) | 1.57 (inactive) | -0.133 (inactive) | -1.17 (inactive) | -2.71 (inactive) | -6.58 | -0.175 | 0.287 (inactive) | 0.808 | -2.36 | 1.61 (inactive) | -0.215 (inactive) | -0.184 (inactive)
COC(=O)C1(CC(C)C)C=C2C(=C(C(C)C)C(=O)C2C)CN1 (centres undefined) | -0.947 | 1.46 (inactive) | -1.56 (inactive) | -1.18 (inactive) | 0.399 (inactive) | 0.271 (inactive) | -0.592 (inactive) | -0.113 (inactive) | -1.97 | 0.732 | -0.418 (inactive) | 0.172 | 1.24 | -6.06 (inactive) | 0.677 (inactive) | 0.675 (inactive)
COC(=O)[C@@]1(Cc2ccc(OC)cc2)[C@H]2c3cc(C(=O)N4CCCC4)n(CCc4ccc(OC)c(Br)c4)c3C[C@H]2CN1C(=O)c1ccccc1 | -0.142 | 0.775 (inactive) | -0.354 (inactive) | -0.844 (inactive) | 0.0539 (inactive) | -0.101 (inactive) | -0.236 (inactive) | -0.351 (inactive) | 0.282 | 0.312 | -0.0245 (inactive) | -0.879 | -1.17 | -4.39 (inactive) | -0.299 (inactive) | -0.0792 (inactive)
CCCCC(=C=CC[C@@H](O)c1ccc(OCCO)cc1)C[C@@H](O)c1ccccn1 | -0.517 | -1.12 (inactive) | -0.769 (inactive) | -8.71 (active) | 0.932 (inactive) | 0.43 (inactive) | 0.753 (inactive) | 0.239 (inactive) | -0.541 | 0.133 | 0.0856 (inactive) | -0.24 | -0.979 | -5.87 (inactive) | 0.784 (inactive) | 0.744 (inactive)
COCCOC(=O)N1C(=O)[C@@]2(c3cc(C#CCCO)ccc31)[C@H](c1ccccc1OCCO)N1[C@H](c3ccccc3)[C@H](c3ccccc3)OC(=O)[C@H]1[C@@H]2C(=O)N1CCc2cc(OC)c(OC)cc2C1 | -0.321 | 1.39 (inactive) | 0.248 (inactive) | 0.725 (inactive) | 1.26 (inactive) | 2 (inactive) | 0.0965 (inactive) | 0.963 (inactive) | 1.19 | 0.132 | 0.291 (inactive) | 0.816 | -1.75 | 0.0237 (inactive) | -0.156 (inactive) | 0.0652 (inactive)
C=CCC(OC(C)=O)[C@@H]1[C@@H](N(Cc2ccc(-c3cccc(C(F)(F)F)c3)o2)C(=O)c2cccc3ccccc23)c2cc(OCCCO)ccc2N1C(=O)c1ccc2ccccc2c1 (some centres undefined) | -0.0598 | -0.988 (inactive) | -0.416 (inactive) | -0.0361 (inactive) | -0.464 (inactive) | 0.204 (inactive) | 0.807 (inactive) | 0.489 (inactive) | -0.311 | -0.04 | 0.184 (inactive) | -0.563 | -2.73 | -2.32 (inactive) | -0.675 (inactive) | -0.36 (inactive)
COCCCN1C(=O)[C@@]2(Cc3ccccc31)c1ccccc1C(=O)N(Cc1ccccc1OC)[C@H]2c1ccc(CO)cc1 | -0.525 | -0.0955 (inactive) | -0.309 (inactive) | -3.75 (inactive) | 0.292 (inactive) | -0.724 (inactive) | 0.487 (inactive) | -0.128 (inactive) | -0.0935 | -0.0622 | -0.184 (inactive) | 0.0806 | 0.861 | -2.34 (inactive) | 0.177 (inactive) | 0.217 (inactive)
COc1cc2c(cc1O)C(c1ccc(CN3CCCC3)cc1)N(Cc1ccc([N+](=O)[O-])o1)CC2 (centres undefined) | -0.274 | -0.547 (inactive) | -0.727 (inactive) | -0.412 (inactive) | 0.0898 (inactive) | 0.0464 (inactive) | -0.79 (inactive) | -0.259 (inactive) | -0.437 | 0.0537 | 0.119 (inactive) | -0.0067 | -0.672 | -7.64 (inactive) | 0.191 (inactive) | 0.134 (inactive)
C=C(COC)/C(=C/C[C@@H](OC(C)=O)c1ccccc1OCCO)c1cc(C(=O)OC)ccc1OC | -0.0418 | 0.487 (inactive) | -0.705 (inactive) | -0.069 (inactive) | 0.543 (inactive) | 0.759 (inactive) | 0.013 (inactive) | -0.199 (inactive) | -0.316 | -0.0279 | -0.0801 (inactive) | 0.587 | -2.76 | -4.47 (inactive) | -0.503 (inactive) | 0.169 (inactive)
